Inconclusive results are not listed. Values without a mark were called inactive. Calls of active or inactive are those of the source. Calls follow the shape of the dose curve; as a rule, active = well fitted activation curve with a large enough effect in the repeat runs; inconclusive = weak or mixed curves; inactive = no such curve, though single readings can be large or run the other way.
These molecules were tested against Aryl hydrocarbon receptor (Homo sapiens) (UniProt P35869) (assay: qHTS assay to identify small molecule that activate the aryl hydrocarbon receptor (AhR) signaling pathway (AID 743085;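 also: HG2L7.5c1 human HepG2 liver cells with stably integrated DRE-driven firefly reporter; nearly all actives have a fitted effect of over 15% in size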)). Details: HepG2 AhR-luc (HG2L7.5c1), luciferase, 24 h; series mostly up to 70.3 µM; activation: at the top concentration.
Description: U.S. Tox21 Program National Center for Advancing Translational Sciences [NCATS] NIH Chemical Genomics Center [NCGC] U.S. Environmental Protection Agency [EPA] National Institutes of Environmental Health Sciences [NIEHS] National Toxicology Program [NTP] U.S. Food and Drug Administration [FDA] Tox21 Assay overview: The Aryl hydrocarbon Receptor (AhR), a member of the family of basic helix-loop-helix transcription factors, is crucial to adaptive responses to environmental changes. AhR mediates cellular responses to environmental pollutants such as aromatic hydrocarbons through induction of phase I and II enzymes but also interacts with other nuclear receptor signaling pathways. A cell based HepG2-AhR-luc assay (HG2L7.5c1 cell line, developed by Dr. Michael S. Denison, University of California at Davis, was used to assess the activation of AhR. HepG2 (human hepatocellular carcinoma) cells were stably transfected with an Ah receptor-responsive firefly luciferase reporter gene plasmid containing 20 dioxin responsive elements and luciferase reporter gene. Increased luciferase activity can be used to identify the compounds that induce AhR activation.
Tox21 Assay Protocol Summary: 4000 cells in 5 uL/well were dispensed into white wall/solid bottom 1536-well plates using a Multidrop Combi (Thermo Fisher Scientific Inc., Waltham, MA) dispenser. After the assay plates were incubated at 37C for 5 h, 23 nL of compound or DMSO vehicle was transferred to the assay plates by a pintool station (Kalypsys, San Diego, CA). The plates were incubated at 37C for 24 hr. After 1 ul/well of CellTiter-Fluor reagent (Promega, Madison, WI) was added into the assay plates using a Flying Reagent Dispenser (FRD) (Aurora Discovery, CA), the assay plates were incubated at 37C for 30 min. The fluorescence intensity in the plates was measured using a ViewLux plate reader (PerkinElmer, Shelton, CT), followed by the addition of 4 uL of ONE-Glo Luciferase Assay reagent (Promega) using an FRD (Aurora Discovery). After the assay plates were incubated at room temperature for 30 min, luminescence intensity was measured using a ViewLux plate reader (Perkin Elmer).
% is scaled to controls: 0 for no effect and ±100 for the full control effect.

Sequence of Aryl hydrocarbon receptor (Homo sapiens) (P35869 whole entry, looked up): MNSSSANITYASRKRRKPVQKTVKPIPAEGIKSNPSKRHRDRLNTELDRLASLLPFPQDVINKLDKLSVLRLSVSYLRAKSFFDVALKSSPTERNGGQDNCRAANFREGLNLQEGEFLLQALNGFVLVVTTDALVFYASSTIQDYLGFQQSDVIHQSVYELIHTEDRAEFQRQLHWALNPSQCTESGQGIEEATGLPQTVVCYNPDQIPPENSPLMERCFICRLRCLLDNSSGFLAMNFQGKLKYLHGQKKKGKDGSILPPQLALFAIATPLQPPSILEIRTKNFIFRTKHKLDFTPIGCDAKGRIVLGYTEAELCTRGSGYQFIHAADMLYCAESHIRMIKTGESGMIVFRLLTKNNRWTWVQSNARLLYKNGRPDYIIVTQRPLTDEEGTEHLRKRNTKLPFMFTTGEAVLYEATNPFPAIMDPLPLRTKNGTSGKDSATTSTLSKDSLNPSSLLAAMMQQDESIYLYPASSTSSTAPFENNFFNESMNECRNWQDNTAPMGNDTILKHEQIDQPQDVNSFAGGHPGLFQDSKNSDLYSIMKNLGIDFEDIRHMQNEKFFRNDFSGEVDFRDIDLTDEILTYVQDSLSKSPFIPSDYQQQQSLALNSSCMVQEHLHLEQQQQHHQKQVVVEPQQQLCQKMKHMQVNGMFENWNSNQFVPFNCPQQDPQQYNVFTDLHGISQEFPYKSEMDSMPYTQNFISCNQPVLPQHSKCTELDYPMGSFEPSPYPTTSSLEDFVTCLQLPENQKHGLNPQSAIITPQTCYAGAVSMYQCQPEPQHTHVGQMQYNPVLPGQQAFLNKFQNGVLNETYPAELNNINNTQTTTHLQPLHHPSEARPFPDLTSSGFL

| Structure (SMILES) | activation | Potency |
| --- | --- | --- |
| Nc1ccccn1 | 6.11% |  |
| CC(CO)(CO)[N+](=O)[O-] | -0.718% |  |
| CC[N+](CC)(CC)CCOc1cccc(OCC[N+](CC)(CC)CC)c1OCC[N+](CC)(CC)CC | -0.324% |  |
| CC1(C)OC[C@@H](COC(=O)CCc2ccc(OC[C@@H](O)CNCCNC(=O)N3CCOCC3)cc2)O1 |  | inactive |
| c1ccc(Cc2ccccc2)cc1 | -0.126% |  |
| c1ccc(CCc2ccccc2)cc1 | 2.05% |  |
| CCCCCCCCCCCCCCCCCCO | -0.264% |  |
| CC(C)(N)C#N | 3.55% [at 95 µM] |  |
| CCN(CC#N)c1cccc(C)c1 | -0.277% |  |
| CN(C)CCN(C)CCN(C)C | 0.748% |  |
| CN1[C@@H]2CC[C@H]1CC(OC(=O)C(O)c1ccccc1)C2 (stereo not given in full) |  | inactive |
| CC(CC=O)CC(C)(C)C (stereo not given) | -1.49% |  |
| FB(F)F | -0.865% [at 95 µM] |  |
| CN(C)[C@@H]1C(=O)C(C(=O)NCN2CCCC2)=C(O)[C@@]2(O)C(=O)C3=C(O)c4c(O)cccc4[C@@](C)(O)C3C[C@@H]12 (stereo not given in full) |  | inactive |
| CC1=CC(=O)[C@H]2C[C@@H]1C2(C)C | 2.56% |  |
| CC(=O)c1ccc2ccccc2c1 | 4.1% |  |
| CC(=O)c1cnccn1 | 3.84% [at 95 µM] |  |
| CCOC(=O)OC(C)OC1=C(C(=O)Nc2ccccn2)N(C)S(=O)(=O)c2ccccc21 (stereo not given) | 2.12% |  |
| C1CCC2(CCCCO2)OC1 | 0.354% |  |
| CCCCc1nc(Cl)c(CO)n1Cc1ccc(-c2ccccc2-c2nn[nH]n2)cc1 | -0.35% |  |

| Structure (SMILES) | activation | Potency |
| --- | --- | --- |
| CCCCCCCCCC[N+](C)(C)[O-] | -0.81% |  |
| CC(=O)Nc1ccc(OCC(O)CNC(C)C)cc1 (stereo not given) | 6.09% |  |
| Cc1ccc(C(=O)Nc2ccc(S(=O)(=O)O)c3cc(S(=O)(=O)O)cc(S(=O)(=O)O)c23)cc1NC(=O)c1cccc(NC(=O)Nc2cccc(C(=O)Nc3cc(C(=O)Nc4ccc(S(=O)(=O)O)c5cc(S(=O)(=O)O)cc(S(=O)(=O)O)c45)ccc3C)c2)c1 | 6.3% |  |
| CO/N=C(\C(=O)N[C@@H]1C(=O)N2C(C(=O)O)=C(CSc3nc(=O)c(O)nn3C)CS[C@H]12)c1csc(N)n1 | -0.408% |  |
| C=COC(=O)C(C)(CC)CCC(C)C (stereo not given) | -1.36% |  |
| CC(C)CCCO | -0.869% |  |
| Cc1c(N)c(=O)n(-c2ccccc2)n1C | 2.68% [at 32.5 µM] |  |
| CCOC(=O)COC(=O)c1ccccc1C(=O)OCC | 1.8% |  |
| [Ca+2] | -0.0735% |  |
| CCN[C@H]1C[C@H](C)S(=O)(=O)c2sc(S(N)(=O)=O)cc21 | -1.55% |  |
| O=S(=O)(O)c1cc(O)c(O)c(S(=O)(=O)O)c1 | -0.472% |  |
| O=CN(CCO)CCO | -0.956% |  |
| NC(CCC(=O)O)C(=O)O (stereo not given) | 0.145% |  |
| CN(C)CCCN(C)CCCN(C)C | -0.345% |  |
| CC(N)C12CC3CC(CC(C3)C1)C2 (stereo not given) | -0.476% |  |
| O=C(O)CCSCCC(=O)O | -0.255% |  |
| CC(C)(C)C(=O)c1ccccc1 | 0.193% |  |
| C=C[Si](OC(C)=O)(OC(C)=O)OC(C)=O | 2.63% |  |
| CCCO[Si](OCCC)(OCCC)OCCC | -0.445% |  |
| CCCC(C)C(=O)OCC (stereo not given) | -1.04% |  |

— PubChem BioAssay (Tox21)
